This passage reports growth results from PubChem BioAssay (NCI).

About 83,000 compounds went through this panel and 20% of them were active in at least one assay; those are over-represented in the sample as a whole.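 Percent growth is the endpoint: 0 to 100 indicates growth inhibition (40 means 60% inhibition), 0 means no net growth, and negative values indicate cell death.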 Values without a mark were called inactive. The source made the active and inactive calls. Rule for the calls: active = growth percent below 10; inactive = the rest.

The subject of the test is HL-60(TB) leukemia. In words: NCI-60 one-dose screen, 48 h (100 = growth as untreated, 0 = no growth, -100 = all killed). As to conditions: 10 µM unless noted.
As to `CCN(C)S(=O)(=O)Nc1cccc(Nc2ncnc3cc(NC(=O)CCl)ccc23)c1Cl`, the growth is 4.38% (active). Turning to `Clc1ccc(SSc2ccc(Cl)cc2)cc1`, the growth is 102%. As to `CCN(CC)CCCC(Nc1c2ccc(Cl)cc2nc2ccc(OC)cc12)c1ccncc1` (configuration not stated), the growth was 101%. On to `COc1ccc(/C=C2\NC(=S)NC2=O)cc1`, for which the growth is 91.6%. In the case of `CCOc1cc(/C=C/C(=O)C(C(=O)/C=C/c2ccc(OC(=O)CNc3nc4ccccc4[nH]3)c(OCC)c2)C(=O)CNc2nc3ccccc3[nH]2)ccc1OC(=O)CNc1nc2ccccc2[nH]1` it was -44.4% (active); in that of `O=C(O)CCCCCCCCCCN1C(=O)/C(=C2/C(=O)N(CC(=O)O)c3ccc(Br)cc32)SC1=S`, 9.25% (active); in that of `COC(=O)[C@H](Cc1ccc(O)cc1)NC(=O)[C@@H](OC)[C@@H]1Cc2cc3cc(OC4CC(OC5CC(O)C(O)C(C)O5)C(O)C(C)O4)c(C)c(O)c3c(O)c2C(=O)[C@H]1OC1CC(OC2CC(OC3CC(C)(O)C(O)C(C)O3)C(O)C(C)O2)C(O)C(C)O1` (some centres not stated), 8.2% (active). In the case of `COC1OC(COS(=O)OC)C(O)C(O)C1OS(=O)OC` (configuration not stated) it was 82.6%. Turning to `O=C(Nc1ccc(Cl)c(Cl)c1)NS(=O)(=O)c1cnccc1Oc1ccc(F)cc1`, the growth was 54%.

Consider `CC(C)CCSc1nc(N)nc2nc[nH]c12`, for which the growth is 76.7%. Then `CC(=O)Oc1ccccc1C(=O)N=C1[Se]CCCN1C(=O)c1ccccc1OC(C)=O`, with 12.7%; and `COc1ccc(/C=N/NC(=O)c2cnn(CC(O)Cc3ccccc3)c2N)cc1OC1CCCC1` (configuration not stated), with 105%.
